The results in this text go back to ChEMBL document CHEMBL3988442, “University of Dundee, Small-Polar-MMV Screening Library” (2021).

Each structure is given as a SMILES string.

For experiment [1], the target named is T1, Aspartate--tRNA(Asp/Asn) ligase (Mycobacterium tuberculosis (strain ATCC 25618 / H37Rv)) (UniProt P9WFW3). Further: in the data most compounds retested in dose-response had high values.
T1 sequence (whole entry): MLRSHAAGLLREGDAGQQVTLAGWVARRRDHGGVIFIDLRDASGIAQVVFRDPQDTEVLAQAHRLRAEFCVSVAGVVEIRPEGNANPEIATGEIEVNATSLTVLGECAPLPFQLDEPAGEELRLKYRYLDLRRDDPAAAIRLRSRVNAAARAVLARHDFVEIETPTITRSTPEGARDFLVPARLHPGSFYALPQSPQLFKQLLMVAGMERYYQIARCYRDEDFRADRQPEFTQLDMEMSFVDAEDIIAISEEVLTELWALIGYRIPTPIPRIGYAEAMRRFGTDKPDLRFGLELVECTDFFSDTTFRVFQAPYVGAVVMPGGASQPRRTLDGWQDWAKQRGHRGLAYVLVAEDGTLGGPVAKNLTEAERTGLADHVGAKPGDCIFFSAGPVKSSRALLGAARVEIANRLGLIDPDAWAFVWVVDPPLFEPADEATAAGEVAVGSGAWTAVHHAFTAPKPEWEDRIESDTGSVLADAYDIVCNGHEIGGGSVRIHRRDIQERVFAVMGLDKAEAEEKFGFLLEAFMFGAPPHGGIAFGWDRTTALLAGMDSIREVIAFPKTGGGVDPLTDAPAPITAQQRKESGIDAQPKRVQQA
Nature of the experiment: Assay for Asp RNA synthetase-1 from Mycobacterium tuberculosis. Type of experiment: functional. Details: scale not given: direction of the effect not stated beside the values. Conditions: 30 µM.

Experiment [2] has as its target Shiga toxin 2 (Escherichia coli O157:H7) (UniProt P09385+P09386). Nature of the experiment: E. coli 0.157:H7 Shiga Toxin SOP - stx2 screening assay. In kind it is functional. Details: scale not given: direction of the effect not stated beside the values. The note with it: 30 µM.

For `CS(=O)(=O)N1CCCCCC1C1CCN(c2ncccn2)CC1` (stereo unspecified), the Percent Effect is -3.75% in experiment [1] and 24.4% in experiment [2].

On to `Cc1cnn(CC2CCCN2Cc2nnc(Cc3ccccc3)o2)c1` (stereo unspecified), for which the results for the Percent Effect in experiment [1] and in experiment [2] were -0.062% and 20%, respectively.

On to `Cc1cccc2c1cnn2CCC(=O)NCC(=O)N(C)C`, for which the results for the Percent Effect in experiment [1] and in experiment [2] were -1.19% and -22.2%, respectively.

For `Cc1[nH]/c(=N\C(=O)c2csc(NC3CC3)n2)sc1C`, the Percent Effect was -4.09% in experiment [1] and 7.35% in experiment [2].

Take `O=C(c1n[nH]c2c1CCN(Cc1nccs1)C2)N1CCCC1`: the Percent Effect in experiment [1] is -0.578%; in experiment [2], -3.88%.

`CC(=O)N1CCCN(CC(C)(O)c2cccc(C(F)(F)F)c2)CC1` (stereo unspecified): the results for the Percent Effect in experiment [1] and in experiment [2] were 0.301% and -32.4%, respectively.

Turning to `CNc1ccc(CC2CCCN(C(=O)c3cnc(C)nc3)C2)nn1` (stereo unspecified), the Percent Effect is 1.57% in experiment [1] and -10.7% in experiment [2].

With `Clc1ccccc1C1(c2ccnc(CC3CC3)n2)CCNCC1`, the Percent Effect was -0.0892% in experiment [1] and -10.7% in experiment [2].

Take `CN1CCCC[C@@H]2[C@H]1[C@@H](c1ccccc1)CCN2C(=O)c1ccccc1`: the Percent Effect in experiment [1] was -4.21%; in experiment [2], -4.17%.

`COc1ncccc1CNC(=O)c1cccnc1O`: the Percent Effect in experiment [1] was -1.39%; in experiment [2], -17.1%.

On to `CCc1nnc2n1CCN(CCS(=O)(=O)c1ccccc1)C2`, for which the figures for the Percent Effect in experiment [1] and in experiment [2] were -3.04% and 8.79%, respectively.

`Cc1cnn(C2CCCN(C(=O)c3cn4cccnc4n3)C2)c1` (stereo unspecified): the Percent Effect in experiment [1] was -0.409%; in experiment [2], 8.96%.

Turning to `O=C(CCCn1cncn1)NC1(c2ccccc2)CCC1`, the Percent Effect is 10.9% in experiment [1] and -17.7% in experiment [2].

`Cn1cccc1CNC(=O)N(CCO)C1CCCc2ccccc21` (stereo unspecified): the Percent Effect in experiment [1] is -1.95%; in experiment [2], -4.96%.

Regarding `NC(=O)C1CCN(C(=O)Cn2nc(-c3ccccc3)oc2=O)C1` (stereo unspecified), the figures for the Percent Effect in experiment [1] and in experiment [2] were 7.46% and -67.9%, respectively.

Consider `Cc1nc(C)n(C2CCCN(C(=O)c3cnc[nH]3)C2)n1` (stereo unspecified), for which the Percent Effect is -5.96% in experiment [1] and 9.84% in experiment [2].

Turning to `Cn1cc(CN2CCCn3cnc(CN4CCCC4=O)c3C2)cn1`, the Percent Effect in experiment [1] is 2.39%; in experiment [2], -3.11%.

Consider `CC(C)c1nn(C)c(N(C)C)c1CNCc1ccc2c(c1)OCO2`, for which the Percent Effect in experiment [1] is -1.77%; in experiment [2], 30.6%.
